Unmarked numbers belong to inactive results. Calls of active or inactive are those of the source.

A short description of the experiment: cell viability in Huh7 cells, primary screen, cytotoxicity control for HCV replication inhibitor project, CellTiter-Glo luminescence, basal, 48 h (AID 1143).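 Note: Huh7 hepatoma cells carrying a hepatitis C replication reporter with no stimulus; test concentration not given here.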 The conditions noted are these: Huh7 HCV replicon, higher = more signal, called active from +8 up or from −8 down. (Cellular ATP, detected with luciferase, serves as a proxy for viable cell number.)
Consider `CC(CCN1CCCc2nc(C)c(C)cc21)=NOC(C)CN1CCCCc2nc(C)c(C)cc21` (stereo unspecified), for which the z-score was -0.466. In the case of `CCN1C(=O)[C@@H]2[C@H]3C(=CC[C@@H]2C1=O)C1(OCCCO1)[C@H]1O[C@H]1[C@H]3O` it was -8.11 (active); in that of `Cc1ccc(S(=O)(=O)N[C@@H]2COC(=O)[C@@H](C)COC(=O)CC=C[C@H]2C)cc1`, 0.215; in that of `COC(=O)C1=C(C)N(Cc2ccccc2)[C@]23O[C@](C(=O)OC)(C(=O)N2[C@@H]1c1ccccc1)C(C(=O)OC)=C3C(=O)OC`, -4.08. The figure for `CC(C)CON=C1C[C@@H](O)[C@@H](O)[C@@H]2[C@@H]3C(=O)N(c4ccc(F)cc4F)C(=O)[C@@H]3CC[C@H]12` is -0.86. For the molecule `CCOC(=O)CCN1C(=O)[C@H]2[C@H]3[C@H](O)[C@H](O)CC(=NOCC(C)C)[C@H]3CC[C@H]2C1=O`, the z-score is 0.0793. The figure for `CC(C)=CCCC(C)=CCON=C1C[C@@H](O)[C@@H](O)[C@@H]2[C@@H]3C(=O)N(C(C)(C)C)C(=O)[C@@H]3CC[C@H]12` is 0.232; for `C[C@H]1CC[C@H]2C(=O)O[C@H](COc3ccc(C(C)(C)C)cc3)CN2[C@@H]1c1ccc(Br)cc1` it is -1.47; for `COC(=O)CC=C[C@@H](C)[C@@H](C=NO[C@@H]1O[C@H](COC(C)=O)[C@@H](OC(C)=O)[C@H](OC(C)=O)[C@H]1OC(C)=O)NS(=O)(=O)c1ccc(C)cc1` it is 0.0322. The figure for `CCOC(=O)[C@H](CC(C)C)NC(=O)CCC1CC(OC(=O)NCc2cccc3ccccc23)CC2(CCCC(COC(=O)NCc3ccncc3)O2)O1` (stereo partly specified) is -0.905; for `CC(CCN1CCCc2nc(C)c(C)cc21)=NO[C@@H](C)c1cc(-c2c(C)cc(C)cc2C)no1` it is -0.636; for `O=C1[C@H]2[C@H]3[C@H](O)[C@H](O)CC(=NO[C@@H]4O[C@H](CO)[C@@H](O)[C@H](O)[C@H]4O)[C@H]3CC[C@H]2C(=O)N1c1cccc(Oc2ccccc2)c1` it is -0.31.

`CCOC(=O)NN=C1C[C@@H](O)[C@@H](O)[C@@H]2[C@@H]3C(=O)N(c4ccc(F)cc4F)C(=O)[C@@H]3CC[C@@H]12`: the z-score was 0.176.

As for `C[C@H]1CC[C@H]2C(=O)OC(CO)CN2[C@@H]1c1ccc(Br)cc1` (stereo partly specified), the z-score is 0.131. The figure for `Cn1c(=O)n2n(c1=O)[C@H]1[C@H](O)[C@@H]3O[C@@H]3C(=NOCc3ccccc3)[C@H]1CC2` is 0.637. With `O=c1n(-c2ccccc2)c(=O)n2n1CC[C@@H]1C(=NOCc3ccccc3)[C@H]3O[C@H]3[C@@H](O)[C@@H]12`, the z-score is 0.492. The figure for `C[C@@H]1CC[C@H]2C(=O)O[C@@H](Cc3ccccc3)CN2[C@H]1c1ccc(Br)cc1` is -0.309. As to `CO[C@H]1COC(=O)[C@@H](C)COC(=O)[C@H](C)NC(=O)CC=C[C@H]1C`, the z-score was -0.378. In the case of `CO[C@H]1COC(=O)CC=C[C@H](C)[C@@H](OC)COC(=O)[C@@H](C)COC(=O)CC=C[C@@H]1C` it was -1.66. Consider `COC(=O)CC=C[C@@H](C)[C@@H](C=NOCC[C@@H]1C=C[C@H](OC(C)=O)[C@@H](COC(C)=O)O1)NS(=O)(=O)c1ccc(C)cc1`, for which the z-score was 0.415.

Take `CCOC(=O)CCN1C(=O)[C@H]2[C@H]3[C@H](O)[C@H](O)CC(=NNC(=O)OCc4ccccc4)[C@@H]3CC[C@H]2C1=O`: the z-score is 0.13. In the case of `CC(C)=CCCC(C)=CCON=C1C[C@@H](O)[C@@H](O)[C@@H]2[C@@H]3C(=O)N(Cc4ccccc4)C(=O)[C@@H]3CC[C@@H]12` it was 0.18. As to `C[C@@H](ON=C1[C@H]2CCn3c(=O)n(-c4ccccc4)c(=O)n3[C@H]2[C@H](O)[C@@H]2O[C@H]12)c1cn([C@@H]2COC[C@H]2O)nn1`, the z-score was 0.981. In the case of `COc1cc(O)c(C(=O)C=Cc2ccc3c(c2)OCO3)c(OC)c1`, the z-score is -2.56.

Turning to `COC(=O)CC=C[C@@H](C)[C@@H](C=NO[C@H](C)c1cn([C@H](CO)Cc2ccccc2)nn1)NS(=O)(=O)c1ccc(C)cc1`, the z-score is -1.29. The figure for `COc1ccc(O[C@H]2C=C[C@@H](c3ccccc3)O[C@@H]2COC(=O)CCC(C)=NO[C@@H]2O[C@H](COC(C)=O)[C@@H](OC(C)=O)[C@H](OC(C)=O)[C@H]2OC(C)=O)cc1` is -0.178; for `CCOC(=O)NN=C1C[C@@H](O)[C@@H](O)[C@@H]2[C@@H]3C(=O)N(Cc4ccc5c(c4)OCO5)C(=O)[C@@H]3CC[C@H]12` it is -0.136. The figure for `CCOC(=O)[C@H](CC(C)C)NC(=O)CCC1CC(OC(=O)NCc2cccc3ccccc23)CC2(CCCC(COC(=O)NCCC(C)C)O2)O1` (stereo partly specified) is -2.6; for `CC(C)=CCCC(C)=CCON=C1C[C@@H](O)[C@@H](O)[C@@H]2[C@@H]3C(=O)N(C[C@@H]4CCCO4)C(=O)[C@@H]3CC[C@H]12` it is -0.296. In the case of `CC=CC1=C(CO)C(=O)[C@@H]2O[C@@H]2C1=O`, the z-score was -1.02. In the case of `CO[C@H]1COC(=O)CCC[C@@H](C)[C@H](OC)COC(=O)[C@@H](C)NC(=O)CC=C[C@@H]1C` it was -2.74; in that of `COc1ccc(O[C@H]2C=C[C@@H](c3ccccc3)O[C@@H]2COC(=O)CCC(C)=NOC[C@@H](O)[C@H]2O[C@@H]3OC(C)(C)O[C@@H]3[C@H]2O)cc1`, -0.119; in that of `O=C(NN=C1C[C@@H](O)[C@@H](O)[C@@H]2[C@@H]3C(=O)N(Cc4ccccc4)C(=O)[C@@H]3CC[C@@H]12)OCc1ccccc1`, -0.381. The figure for `CCOC(=O)[C@H](CC(C)C)NC(=O)CCC1CC(OC(=O)NCc2cccc3ccccc23)CC2(CCCC(COC(=O)NCCc3ccc(Cl)cc3)O2)O1` (stereo partly specified) is -0.933; for `CO[C@@H]1C=CCC(=O)N2CCC[C@H]2C(=O)OC[C@@H](C)C(=O)OC[C@H]1C` it is -0.0949; for `CC(C)CON=C1C[C@@H](O)[C@@H](O)[C@@H]2[C@@H]3C(=O)N(C4CCCCC4)C(=O)[C@@H]3CC[C@H]12` it is 0.0498.

These data come from PubChem BioAssay.
